The text below walks through data of the supplement of paper PMC6522484.

± gives the standard deviation of the averaged measurements.

The test system of experiment [1] is DLD1. Nature of the experiment: cell viability (CellTiter-Glo) relative to plate median (fraction of plate median); higher = more viable cells. The conditions noted are these: 10 µM, treatment time 24 h. Put shortly:
(§1)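 Colorectal cancer cell lines carrying stably transduced lentiviral TCF/Wnt firefly luciferase reporters (7TFP or TCF4/Wnt) were plated in 384-well plates and treated 24 h later with kinase inhibitor library compounds at a final 10 µM for 24 h. Firefly luciferase or CellTiterGlo luminescence was read on parallel plates with a Tecan F500 reader. Signals were normalised per well to the plate median in webcellHTS2 (additive, no log transformation), and values are the mean of two independent replicates.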

Experiment [2] has as its system HCT116. The experiment is described as above. The conditions noted are these: 10 µM; treatment time 24 h; reporter: TCF4/Wnt. Put shortly:
as §1

The test system of experiment [3] is SW480. Described as above. The conditions noted are these: 10 µM; treatment time 24 h; reporter: 7TFP. Put shortly: as §1
The subject of experiment [4] is DLD1. Nature of the experiment: TCF/Wnt firefly luciferase reporter signal relative to plate median (fraction of plate median); higher = higher Wnt reporter signal. The conditions noted are these: 10 µM, treatment time 24 h. The method, boiled down:
as §1
Background: In a reporter assay the amount or activity of a reporter protein is the signal.

The test system of experiment [5] is HCT116. Described as above. To be noted: 10 µM; treatment time 24 h; reporter: TCF4/Wnt. The method, boiled down:
as §1

Experiment [6] has as its system SW480. The description is as above. To be noted: 10 µM; treatment time 24 h; reporter: 7TFP. Put shortly:
as §1

As for `Cc1nc(NC(=O)N2CCC[C@H]2C(N)=O)sc1-c1ccnc(C(C)(C)C(F)(F)F)c1`, the cell viability amounted to 0.977 ± 0.047 in experiment [1] (reporter: 7TFP), 0.996 ± 0.034 in experiment [1] (reporter: TCF4/Wnt), 0.938 ± 0.1 in experiment [2] and 1.09 ± 0.028 in experiment [3]. The “TCF/Wnt firefly luciferase reporter signal” value in experiment [4] (reporter: 7TFP) was 0.558 ± 0.062; in experiment [4] (reporter: TCF4/Wnt), 0.711 ± 0.13; in experiment [5], 0.985 ± 0.13; in experiment [6], 0.791 ± 0.024.

As to `CN1CCN(c2ccc3nc(-c4c(N)c5c(F)cccc5[nH]c4=O)[nH]c3c2)CC1` [Dovitinib (TKI-258)], the cell viability came out at 0.901 ± 0.18 in experiment [1] (reporter: 7TFP), 0.908 ± 0.033 in experiment [1] (reporter: TCF4/Wnt), 0.748 ± 0.27 in experiment [2] and 1.02 ± 0.11 in experiment [3]. The “TCF/Wnt firefly luciferase reporter signal” value came to 1.26 ± 0.23 in experiment [4] (reporter: 7TFP), 1.3 ± 0.092 in experiment [4] (reporter: TCF4/Wnt), 0.97 ± 0.042 in experiment [5] and 1.39 ± 0.6 in experiment [6].

On to `O=C1NC(=O)/C(=C\c2ccc3nccnc3c2)S1`, for which the cell viability in experiment [1] (reporter: 7TFP) is 1 ± 0.038; in experiment [1] (reporter: TCF4/Wnt), 1.04 ± 0.063; in experiment [2], 1.04 ± 0.042; in experiment [3] it was 0.854 ± 0.055. The “TCF/Wnt firefly luciferase reporter signal” value in experiment [4] (reporter: 7TFP) is 1.38 ± 0.05; in experiment [4] (reporter: TCF4/Wnt) it was 1.48 ± 0.021; in experiment [5] it was 1.96 ± 0.18; in experiment [6], 1.3 ± 0.33.

Take `CN1CCN(c2ccc3nc(-c4c(N)c5c(F)cccc5[nH]c4=O)[nH]c3c2)CC1` [Dovitinib Dilactic acid (TKI258 Dilactic acid)]: the cell viability is 0.857 ± 0.19 in experiment [1] (reporter: 7TFP), 0.956 ± 0.041 in experiment [1] (reporter: TCF4/Wnt), 0.967 ± 0.13 in experiment [2] and 1.17 ± 0.035 in experiment [3]. Further, the “TCF/Wnt firefly luciferase reporter signal” value is 1.1 ± 0.099 in experiment [4] (reporter: 7TFP), 1.16 ± 0.16 in experiment [4] (reporter: TCF4/Wnt), 0.784 ± 0.52 in experiment [5] and 1.09 ± 0.69 in experiment [6].

Regarding `O=C1Nc2ccccc2/C1=C1/Nc2ccccc2C1=O` [Indirubin], the cell viability in experiment [1] (reporter: 7TFP) was found to be 0.941 ± 0.044; in experiment [1] (reporter: TCF4/Wnt), 0.819 ± 0.025; in experiment [2] it was 1.09 ± 0.13; in experiment [3], 0.862 ± 0.034. In addition, the “TCF/Wnt firefly luciferase reporter signal” value in experiment [4] (reporter: 7TFP) was 1.44 ± 0.057; in experiment [4] (reporter: TCF4/Wnt) it was 1.2 ± 0.31; in experiment [5], 0.935 ± 0.054; in experiment [6], 1.08 ± 0.042.

As to `CCn1c(-c2nonc2N)nc2c(C#CC(C)(C)O)ncc(OC[C@H]3CCCNC3)c21`, the cell viability worked out at 0.909 ± 0.074 in experiment [1] (reporter: 7TFP), 0.954 ± 0.065 in experiment [1] (reporter: TCF4/Wnt), 0.805 ± 0.0057 in experiment [2] and 1.04 ± 0.05 in experiment [3]. For the same molecule, the “TCF/Wnt firefly luciferase reporter signal” value in experiment [4] (reporter: 7TFP) amounted to 1.05 ± 0.55; in experiment [4] (reporter: TCF4/Wnt), 1.22 ± 0.26; in experiment [5], 1.65 ± 0.41; in experiment [6], 1.39 ± 0.23.

For the molecule `CCN1CCN(c2ccc(Nc3cc(N(C)C(=O)Nc4c(Cl)c(OC)cc(OC)c4Cl)ncn3)cc2)CC1`, the cell viability in experiment [1] (reporter: 7TFP) is 1.36 ± 0.18; in experiment [1] (reporter: TCF4/Wnt) it was 1.06 ± 0.071; in experiment [2], 1.16 ± 0.092; in experiment [3] it was 0.921 ± 0.033. Besides, the “TCF/Wnt firefly luciferase reporter signal” value in experiment [4] (reporter: 7TFP) was determined as 1.24 ± 0.11; in experiment [4] (reporter: TCF4/Wnt) it was 1.06 ± 0.51; in experiment [5], 0.852 ± 0.15; in experiment [6], 0.921 ± 0.12.

As for `Cc1cnc(Nc2ccc(N3CCN(C)CC3)cc2)nc1Nc1cccc(S(=O)(=O)NC(C)(C)C)c1`, the cell viability in experiment [1] (reporter: 7TFP) amounted to 0.833 ± 0.04; in experiment [1] (reporter: TCF4/Wnt) it was 0.912 ± 0.18; in experiment [2], 0.514 ± 0.17; in experiment [3], 0.702 ± 0.18. The “TCF/Wnt firefly luciferase reporter signal” value in experiment [4] (reporter: 7TFP) worked out at 1.37 ± 0.2; in experiment [4] (reporter: TCF4/Wnt), 2.17 ± 0.035; in experiment [5] it was 2.98 ± 0.97; in experiment [6], 0.613 ± 0.3.

As for `O=c1cc(N2CCOCC2)oc2c(-c3cccc4c3sc3ccccc34)cccc12`, the cell viability in experiment [1] (reporter: 7TFP) came to 1.01 ± 0.083; in experiment [1] (reporter: TCF4/Wnt), 0.964 ± 0.052; in experiment [2], 1 ± 0.094; in experiment [3] it was 1.04 ± 0.014. In addition, the “TCF/Wnt firefly luciferase reporter signal” value was determined as 1.19 ± 0.064 in experiment [4] (reporter: 7TFP), 1.16 ± 0.17 in experiment [4] (reporter: TCF4/Wnt), 1.73 ± 0.64 in experiment [5] and 1.1 ± 0.042 in experiment [6].
